Source: PubChem BioAssay AID1159580 (chemical genetic matrix, 2015)
Values joined by “and” are separate entries in the source; they are usually repeats but may differ in a detail not shown here. Identical values can stand only once. About 2,000 (36%) of roughly 5,500 compounds were called active. Another 18% or so got no clear call; they are omitted. Rule as the data show it: active = normalized growth mostly below about 0.91 (no sharp cut-off); inconclusive = no clear call, values can overlap the other calls; inactive = mostly above about 0.92. The list shows a part of the results.

Test: chemical genetic growth profiling, strain panel (AID 1159580);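 also: tested at 20 µM; growth read once vehicle control cultures reached saturation at 30 °C; 1 = growth at the plate median or of vehicle wells; lower values mean less growth of the strain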
Conditions: growth OD

Measured: normalized growth

CO[C@@H]1C[C@H](O[C@H]2CC[C@]3(C)C4CC[C@]5(C)[C@@H](C6=CC(=O)OC6)CC[C@]5(O)[C@@H]4CC[C@]3(O)C2)O[C@H](C)[C@@H]1O (some centres not stated)
inactive: S. cerevisiae deletion strains, locus YBR021W, strain FUR4, stronger effect = lower value 0.961 | S. cerevisiae deletion strains, locus YBR229C, strain ROT2, stronger effect = lower value 1 | S. cerevisiae deletion strains, locus YCL029C, strain bik1, stronger effect = lower value 1.02 | S. cerevisiae deletion strains, locus YDL035C, strain GPR1, stronger effect = lower value 0.905 | S. cerevisiae deletion strains, locus YDL074C, strain BRE1, stronger effect = lower value 0.987 | S. cerevisiae deletion strains, locus YDL101C, strain DUN1, stronger effect = lower value 1.02 | S. cerevisiae deletion strains, locus YDL134C, strain PPH21, stronger effect = lower value 1 | S. cerevisiae deletion strains, locus YDL185W, strain tfp1, stronger effect = lower value 1.05 | S. cerevisiae deletion strains, locus YDR101C, strain arx1, stronger effect = lower value 1.01 | S. cerevisiae deletion strains, locus YDR162C, strain NBP2, stronger effect = lower value 0.881 | S. cerevisiae deletion strains, locus YDR318W, strain mcm21, stronger effect = lower value 0.987 | S. cerevisiae deletion strains, locus YDR388W, stronger effect = lower value 1 | S. cerevisiae deletion strains, locus YEL061C, strain CIN8, stronger effect = lower value 1.01 | S. cerevisiae deletion strains, locus YER110C, stronger effect = lower value 1.02 | S. cerevisiae deletion strains, locus YER155C, strain BEM2, stronger effect = lower value 1.01 | S. cerevisiae deletion strains, locus YER167W, strain BCK2, stronger effect = lower value 0.95 | S. cerevisiae deletion strains, locus YGL078C, strain dbp3, stronger effect = lower value 0.96 | S. cerevisiae deletion strains, locus YGL086W, strain mad1, stronger effect = lower value 0.935 | S. cerevisiae deletion strains, locus YGL248W, strain PDE1, stronger effect = lower value 1.02 | S. cerevisiae deletion strains, locus YGR078C, strain PAC10, stronger effect = lower value 0.926 | S. cerevisiae deletion strains, locus YGR252W, strain gcn5, stronger effect = lower value 0.844 | S. cerevisiae deletion strains, locus YHR030C, strain SLT2, stronger effect = lower value 1.02 and 1.05 | S. cerevisiae deletion strains, locus YHR079C, strain IRE1 (second series), stronger effect = lower value 1.02 | S. cerevisiae deletion strains, locus YHR079C, strain IRE1, stronger effect = lower value 1.07 | S. cerevisiae deletion strains, locus YHR094C, strain hxt1, stronger effect = lower value 1.02 | S. cerevisiae deletion strains, locus YHR129C, strain ARP1, stronger effect = lower value 1.01 | S. cerevisiae deletion strains, locus YIL066C, strain RNR3, stronger effect = lower value 0.956 | S. cerevisiae deletion strains, locus YIL073C, strain SPO22, stronger effect = lower value 1.04 | S. cerevisiae deletion strains, locus YIR030C, strain dcg1, stronger effect = lower value 1.01 | S. cerevisiae deletion strains, locus YJL095W, strain BCK1, stronger effect = lower value 1.03 and 1.05 | S. cerevisiae deletion strains, locus YJL134W, strain LCB3, stronger effect = lower value 1.01 | S. cerevisiae deletion strains, locus YJL168C, strain set2, stronger effect = lower value 1.02 | S. cerevisiae deletion strains, locus YJL187C, strain SWE1 (second series), stronger effect = lower value 1.04 | S. cerevisiae deletion strains, locus YJR043C, strain POL32, stronger effect = lower value 0.949 | S. cerevisiae deletion strains, locus YJR066W, strain TOR1, stronger effect = lower value 0.987 | S. cerevisiae deletion strains, locus YJR075W, strain HOC1, stronger effect = lower value 0.901 | S. cerevisiae deletion strains, locus YKL009W, strain mrt4, stronger effect = lower value 0.917 | S. cerevisiae deletion strains, locus YKL068W, stronger effect = lower value 0.996 | S. cerevisiae deletion strains, locus YLR039C, strain RIC1, stronger effect = lower value 0.887 | S. cerevisiae deletion strains, locus YLR058C, strain SHM2, stronger effect = lower value 1.01 | S. cerevisiae deletion strains, locus YLR102C, strain apc9, stronger effect = lower value 1.03 | S. cerevisiae deletion strains, locus YLR113W, strain HOG1, stronger effect = lower value 0.964 | S. cerevisiae deletion strains, locus YLR262C, strain YPT6, stronger effect = lower value 0.879 | S. cerevisiae deletion strains, locus YLR268W, strain sec22, stronger effect = lower value 0.95 | S. cerevisiae deletion strains, locus YLR330W, strain CHS5, stronger effect = lower value 1.01 | S. cerevisiae deletion strains, locus YLR342W, strain FKS1 (second series), stronger effect = lower value 0.953 | S. cerevisiae deletion strains, locus YLR371W, strain rom2, stronger effect = lower value 1.05 | S. cerevisiae deletion strains, locus YML016C, strain PPZ1, stronger effect = lower value 1 | S. cerevisiae deletion strains, locus YML032C, strain rad52, stronger effect = lower value 0.988 | S. cerevisiae deletion strains, locus YML124C, strain tub3, stronger effect = lower value 1.02 | S. cerevisiae deletion strains, locus YMR078C, strain ctf18, stronger effect = lower value 1.02 | S. cerevisiae deletion strains, locus YMR263W, strain SAP30, stronger effect = lower value 1.02 | S. cerevisiae deletion strains, locus YMR307W, strain GAS1, stronger effect = lower value 0.815 | S. cerevisiae deletion strains, locus YNL067W, strain RPL9B, stronger effect = lower value 0.99 | S. cerevisiae deletion strains, locus YNL128W, strain TEP1, stronger effect = lower value 0.925 | S. cerevisiae deletion strains, locus YNL153C, strain GIM3, stronger effect = lower value 1.03 | S. cerevisiae deletion strains, locus YNL183C, strain NPR1, stronger effect = lower value 0.988 | S. cerevisiae deletion strains, locus YNL233W, strain BNI4, stronger effect = lower value 0.941 | S. cerevisiae deletion strains, locus YNL250W, strain rad50, stronger effect = lower value 0.964 | S. cerevisiae deletion strains, locus YNL271C, strain bni1, stronger effect = lower value 0.999 | S. cerevisiae deletion strains, locus YNL298W, strain CLA4, stronger effect = lower value 0.944 | S. cerevisiae deletion strains, locus YNL307C, strain MCK1, stronger effect = lower value 1.02 | S. cerevisiae deletion strains, locus YNL322C, strain KRE1, stronger effect = lower value 0.999 | S. cerevisiae deletion strains, locus YNR052C, strain pop2, stronger effect = lower value 1.02 | S. cerevisiae deletion strains, locus YOL012C, strain htz1 2.27 | S. cerevisiae deletion strains, locus YOL147C, strain pex11, stronger effect = lower value 1.02 | S. cerevisiae deletion strains, locus YOR061W, strain CKA2, stronger effect = lower value 1.01 | S. cerevisiae deletion strains, locus YOR069W, strain VPS5, stronger effect = lower value 1.01 | S. cerevisiae deletion strains, locus YOR136W, strain idh2, stronger effect = lower value 0.983 | S. cerevisiae deletion strains, locus YOR144C, strain elg1, stronger effect = lower value 1.01 | S. cerevisiae deletion strains, locus YOR231W, strain MKK1, stronger effect = lower value 1.05 | S. cerevisiae deletion strains, locus YOR316C, strain cot1, stronger effect = lower value 1.02 | S. cerevisiae deletion strains, locus YPL055C, strain LGE1, stronger effect = lower value 0.877 | S. cerevisiae deletion strains, locus YPL256C, strain CLN2, stronger effect = lower value 1.11 | S. cerevisiae deletion strains, locus YPR119W, strain clb2, stronger effect = lower value 1.02 | S. cerevisiae deletion strains, locus YPR141C, strain kar3, stronger effect = lower value 1.02 | S. cerevisiae deletion strains, locus YPR163C, strain tif3, stronger effect = lower value 0.993 | S. cerevisiae deletion strains, locus YPR167C, strain met16, stronger effect = lower value 0.934 | S. cerevisiae deletion strains, strain wtn01, stronger effect = lower value 0.921
active: S. cerevisiae deletion strains, locus YAL013W, strain DEP1, stronger effect = lower value 0.869 | S. cerevisiae deletion strains, locus YDL192W, strain arf1, stronger effect = lower value 0.888 | S. cerevisiae deletion strains, locus YDR502C, strain sam2, stronger effect = lower value 0.893 | S. cerevisiae deletion strains, locus YGR135W, strain pre9, stronger effect = lower value 0.865 | S. cerevisiae deletion strains, locus YHR200W, strain rpn10, stronger effect = lower value 0.92 | S. cerevisiae deletion strains, locus YIL125W, strain kgd1, stronger effect = lower value 0.926 | S. cerevisiae deletion strains, locus YKL085W, strain MDH1 (second series), stronger effect = lower value 0.897 | S. cerevisiae deletion strains, locus YKL085W, strain MDH1, stronger effect = lower value 0.897 | S. cerevisiae deletion strains, locus YKR001C, strain vps1, stronger effect = lower value 0.76 | S. cerevisiae deletion strains, locus YLR418C, strain cdc73, stronger effect = lower value 0.651 | S. cerevisiae deletion strains, locus YMR223W, strain ubp8, stronger effect = lower value 0.889 | S. cerevisiae deletion strains, locus YOR184W, strain ser1, stronger effect = lower value 0.606 | S. cerevisiae strains, strain wild type, stronger effect = lower value 0.899
